According to PubChem BioAssay (NCATS):
Records with an inconclusive call do not appear. Values without a mark were called inactive. Active and inactive are the calls of the source. Calls come from the whole dose curve; as a rule, active = well fitted inhibition curve with a large enough effect; inconclusive = small, poorly fitted or top-dose-only effect; inactive = flat fitted curve, though single readings scatter.

System: TAB113
Assay: qHTS profiling for inhibitors of Plasmodium falciparum proliferation (AID 504749); note: nearly all actives have a fitted effect of over 60% in size;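 for activity, negative = inhibition: 0% = DMSO vehicle and full inhibition = artemisinin control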
Settings: P. falciparum in erythrocytes, SYBR Green DNA, 72 h; series mostly up to 28.7 µM; activity, negative = inhibition: at the top concentration
How it was run: (§1)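 Readout was DNA-dye fluorescence from lysed cultures, ex 485/em 535 nm. Parasitized red cells had grown 72 h with compound; data scaled between 0.29 uM artemisinin and DMSO wells and corrected using vehicle-only plates.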
Potency is the fitted concentration of half-maximal effect.

| Compound | activity, negative = inhibition [%] | Potency |
| --- | --- | --- |
| CC(C)=CCOc1ccc(/C=C/C(=O)c2ccc(OCC=C(C)C)cc2OCC(=O)O)cc1 | -15.3 | – |
| CN1CCN(C2=Nc3cc(F)ccc3Cc3ccccc32)CC1 | -29.3 | – |
| CC(=O)O[C@]1(C(C)=O)CC[C@H]2[C@@H]3C=C(Cl)C4=CC(=O)CC[C@]4(C)[C@H]3CC[C@@]21C | – | 7.08 µM (active) |

System: TAB165
Assay: as above
Settings: P. falciparum in erythrocytes, SYBR Green DNA, 72 h; series mostly up to 28.7 µM; activity, negative = inhibition: at the top concentration
How it was run: as §1

| Compound | Potency | activity, negative = inhibition |
| --- | --- | --- |
| O=C(CN1CCN(Cc2ccc3c(c2)OCO3)CC1)N1c2ccccc2Sc2ccccc21 | 10 µM (active) | – |
| CCC(CC)(CC(=O)Nc1cccc(/C=C/c2nc(C3CCC3)cs2)c1)C(=O)O | – | -23.1% |
| C#C[C@]1(OC(C)=O)CC[C@H]2[C@@H]3CCC4=C/C(=N/O)CC[C@@H]4[C@H]3CC[C@@]21CC | – | -6.58% |
| Cc1cccc(C)c1NC(=O)CN1CCCCCC1 | – | -4.06% |
| CCOC(=O)Nc1ccc2c(c1)N(C(=O)CCN1CCOCC1)c1ccccc1S2 | – | -2.01% [at 12.8 µM] |
| CCc1ccc(C(=O)C(C)CN2CCCCC2)cc1 (centres undefined) | – | -5.39% |
| CCC(C(=O)OCCOCCN(CC)CC)c1ccccc1 (centres undefined) | – | -21.9% |
| Oc1ccc(Cl)cc1Cc1cc(Cl)ccc1O | 11.2 µM (active) | – |
| CC(=O)NCCCCCC(=O)O | – | 14.2% |
| O=C(NC1CCN(CCc2c[nH]c3ccccc23)CC1)c1ccccc1 | – | -24.6% |
| CCOc1ccccc1OCCN[C@H](C)Cc1ccc(OC)c(S(N)(=O)=O)c1 | – | -8.52% |
| CCN(CC)CCOC(=O)C1(c2ccccc2)CCCC1 | – | -74.7% |
| NC(=O)C1(N2CCCCC2)CCN(CCCC(=O)c2ccc(F)cc2)CC1 | – | -26.6% |
| Cc1ncc(CO)c(C=O)c1O | – | 5.17% |
| CC[N+](C)(CC)CCOC(=O)C(O)(c1ccccc1)C1CCCCC1 (centres undefined) | – | -29.4% |
| CCNC(=O)NCc1cccc(Cl)c1 | – | 10.1% |
| Cc1ccc2c(Br)cc(Br)c(O)c2n1 | 6.31 µM (active) | – |
| O=C(O)CCc1nc2ccccc2[nH]1 | 7.94 µM (active) | – |
| O=S(c1cc(Cl)cc(Cl)c1O)c1cc(Cl)cc(Cl)c1O | 0.355 µM (active) | – |
| OC[C@H]1O[C@@H]2O[C@H]3[C@H](O)[C@@H](O)[C@@H](O[C@H]4[C@H](O)[C@@H](O)[C@@H](O[C@H]5[C@H](O)[C@@H](O)[C@@H](O[C@H]6[C@H](O)[C@@H](O)[C@@H](O[C@H]7[C@H](O)[C@@H](O)[C@@H](O[C@H]8[C@H](O)[C@@H](O)[C@@H](O[C@H]1[C@H](O)[C@H]2O)O[C@@H]8CO)O[C@@H]7CO)O[C@@H]6CO)O[C@@H]5CO)O[C@@H]4CO)O[C@@H]3CO | – | 3.11% |
| CC(C)=CCOc1ccc(/C=C/C(=O)c2ccc(OCC=C(C)C)cc2OCC(=O)O)cc1 | – | -11% |
